The panel holds about 79,000 compounds, 15% with a hit somewhere; the sample as a whole holds those more often. A number with no mark means an inactive call. Activity calls are given as the source filed them. Cut-off read from the data, not from the text of the source: active = growth inhibition above about 70%; inactive = the rest.
What was measured:
[1] = NCI Yeast Anticancer Drug Screen. Data for the rad50 strain (AID 155);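 note: 0% = growth of vehicle-only cultures of the same strain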; details: S. cerevisiae rad50 strain growth inhibition, stronger effect = higher value
Method in brief: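 Genetically altered yeast (DNA repair pathway); compound treatment; growth inhibition vs vehicle ctrl.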

[2] = NCI Yeast Anticancer Drug Screen. Data for the mec2-1 strain (AID 157); details: S. cerevisiae mec2-1 strain, stronger effect = higher value
Method in brief: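 Compounds were applied to mec2-1 yeast cells. Their growth was then compared with that of vehicle-treated cultures to give growth inhibition.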

[3] = NCI Yeast Anticancer Drug Screen. Data for the sgs1 mgt1 strain (AID 161);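 note: 0% = growth of cultures given vehicle only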; details: S. cerevisiae sgs1 mgt1 strain, stronger effect = higher value
Method in brief: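 Yeast cells carrying a defined DNA-repair defect were exposed to test compounds. Growth inhibition was measured relative to vehicle-treated controls.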

[4] = NCI Yeast Anticancer Drug Screen. Data for the cln2 rad14 strain (AID 165);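 note: 0% = growth equal to vehicle treated cultures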; details: S. cerevisiae cln2 rad14 strain, stronger effect = higher value
Method in brief: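 Strain: cln2 rad14 yeast, altered in cell cycle control and DNA damage repair. Read-out: growth inhibition vs vehicle.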

[5] = NCI Yeast Anticancer Drug Screen. Data for the bub3 strain (AID 167); details: S. cerevisiae bub3 mutant strain, stronger effect = higher value
Method in brief: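 Yeast carrying a defined mutation is treated with each compound, and growth is compared with that of vehicle-exposed cells to give inhibition.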

[6] = NCI Yeast Anticancer Drug Screen. Data for the mlh1 rad18 strain (AID 175); details: S. cerevisiae mlh1 rad18 strain growth inhibition, stronger effect = higher value
Method in brief: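 A repair-deficient yeast strain is exposed to test compound, and growth is scored relative to vehicle-treated controls.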

[7] = at 5.0 µM (retest, dose inferred, filed as 0.5)
[8] = at 50.0 µM (retest, dose inferred, filed as 5.0)

Compound	growth inhibition [1, 7]	growth inhibition [1, 8]	growth inhibition ([1]; at 50.0 µM)	growth inhibition [2, 7]	growth inhibition [2, 8]	growth inhibition ([2]; at 50.0 µM)	growth inhibition [3, 7]	growth inhibition [3, 8]	growth inhibition ([3]; at 50.0 µM)	growth inhibition [4, 7]	growth inhibition [4, 8]	growth inhibition ([4]; at 50.0 µM)	growth inhibition [5, 7]	growth inhibition [5, 8]	growth inhibition ([5]; at 50.0 µM)	growth inhibition [6, 7]	growth inhibition [6, 8]	growth inhibition ([6]; at 50.0 µM)
ClC(Cl)(Cl)C1OCOC(C(Cl)(Cl)Cl)O1 (configuration not stated)	20%	98% (active)	99.2% (active)	17%	99% (active)	99.2% (active)	11%	99% (active)	99.3% (active)	24%	99% (active)	99.3% (active)	3%	98% (active)	99.3% (active)	33%	99% (active)	99.3% (active)
CC1CCC2(OC1)OC1CC3C4CCC5CC(OC6OC(COC7OC(CO)C(O)C(O)C7O)C(OC7OC(C)C(O)C(O)C7O)C(O)C6OC6OC(CO)C(O)C(O)C6O)CCC5(C)C4CCC3(C)C1C2C (configuration not stated)	0%	99% (active)	99.2% (active)	-1%	100% (active)	99.8% (active)	16%	97% (active)	99.8% (active)	-2%	99% (active)	99.5% (active)	15%	100% (active)	99.6% (active)	2%	100% (active)	99.7% (active)
Clc1ccc(CNc2ccc(Cl)c(Cl)c2)cc1	8%	95% (active)	97.8% (active)	36%	97% (active)	98.2% (active)	11%	97% (active)	98.2% (active)	-10%	91% (active)	97.7% (active)	2%	96% (active)	97.5% (active)	15%	95% (active)	97% (active)
NC(=O)C1CCN(N=Nc2c(-c3ccccc3)n[nH]c2-c2ccccc2)CC1	79% (active)	99% (active)	99.4% (active)	99% (active)	100% (active)	99.5% (active)	99% (active)	100% (active)	99.5% (active)	99% (active)	99% (active)	99.3% (active)	99% (active)	99% (active)	99.5% (active)	99% (active)	99% (active)	99.2% (active)
CCC(C)NC(=S)N/N=C(\C)c1ccccn1 (configuration not stated)	20%	100% (active)	78% (active)	19%	99% (active)	85.7% (active)	5%	98% (active)	90.6% (active)	33%	100% (active)	90% (active)	0%	100% (active)	90.5% (active)	39%	99% (active)	89.2% (active)
CCc1cccc(CC)c1NC(=O)CS	-151%	93% (active)	98% (active)	-51%	94% (active)	97.7% (active)	-64%	90% (active)	61.7%	-72%	90% (active)	95.8% (active)	-85%	92% (active)	97.8% (active)	-132%	93% (active)	98% (active)
COc1cc(OC(C)C)cc2c1C(=O)C(C(O)(O)C(F)(F)F)=CC2=O	0%	84% (active)	72.4% (active)	11%	81% (active)	85.5% (active)	2%	78% (active)	47.7%	5%	85% (active)	81.2% (active)	6%	88% (active)	82.9% (active)	-8%	77% (active)	92.8% (active)
O=C(Nc1cccc(C(F)(F)F)c1)c1cc(Br)cc(Br)c1O	38%	87% (active)	83.2% (active)	37%	80% (active)	62.6%	44%	85% (active)	77% (active)	45%	75% (active)	67.5%	44%	83% (active)	69.3%	52%	95% (active)	64.1%
O=C(Nc1cccc2ccccc12)OCCCCCCl	-2%	97% (active)	97% (active)	-2%	96% (active)	97% (active)	1%	98% (active)	97.1% (active)	-6%	95% (active)	95.5% (active)	-5%	93% (active)	97.2% (active)	-16%	93% (active)	97.4% (active)
